# Results from PubChem BioAssay (EPA / NIEHS).
# “And” between values parts separate entries of the source, which are not always exact repeats. Equal entries are not always repeated. Records with an inconclusive call do not appear. Where a structure was tested more than once in an assay, its records may differ in their call. The source made the active and inactive calls. The calls were made as follows: active = hit-call score of the fitted dose curve at least 0.9, where 1 is the maximum; inconclusive = response in the unintended direction; inactive = score below 0.9.
# What was measured:
# [1] = target: bovine Estrogen Receptor (ER), ESR1 (gene 407238) (UniProt P49884); test: NVS_NR_bER: NovaScreen (NVS) Nuclear Receptor Binding Assay for bovine Estrogen Receptor (ER) (AID 2283345);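 also: actives lower the bound radioligand count which means they displace the ER ligand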
# Summary of the method: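 Cell-free radioligand binding with receptor from bovine uterine membranes, read by scintillation counting 18 h after dosing. Loss of specific binding was scored against DMSO; primary screen at 25 uM in duplicate, actives then run as concentration series.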
# [2] = target: chimpanzee Androgen Receptor (AR), AR (gene 747460) (UniProt O97775); test: NVS_NR_cAR: NovaScreen (NVS) Nuclear Receptor Binding Assay for chimpanzee Androgen Receptor (AR) (AID 2283346);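 also: radioligand displacement from AR measured by scintillation counting in a cell-free assay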
# Summary of the method: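 Cell-free radioligand displacement using receptor protein extracted from Sf9/Sf21 cells; bound radioligand measured by scintillation counting 72 hours after chemical dosing. Loss of signal versus DMSO baseline indicates binding; primary screen single-concentration in duplicate at 25 uM, actives followed in concentration series.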
# [3] = target: Estrogen receptor (Homo sapiens) (UniProt P03372); test: NVS_NR_hER: NovaScreen (NVS) Nuclear Receptor Binding Assay for human Estrogen Receptor (ER) (AID 2283348)
# Summary of the method: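 Radiodetection of ligand displacement in a lysate-based, cell-free format using MCF7 extracts, read at 18 hours. Duplicate 25 uM primary testing, then concentration series for actives.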
# [4] = target: Estrogen receptor (Homo sapiens) (UniProt P03372); test: OT_ER_ERaERa_0480: Odyssey Thera (OT) 8-hour HEK293T Protein-Complementation Assay for Estrogen Receptor-alpha/-alpha Homodimer (AID 2283351);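 also: rise in fluorescence from reassembled reporter fragments on ERα LBD homodimer in nucleus or whole cell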
# Summary of the method: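 Read-out: fluorescence intensity rise relative to DMSO, nuclear for agonists, nuclear plus cytoplasmic for antagonists. Construct is the ERα LBD (aa 310-547) homodimer fragment-complementation pair, stably expressed in HEK293T; exposure 8 h.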
# [5] = target: T1, Estrogen receptor (Homo sapiens) + Estrogen receptor beta (Homo sapiens) (UniProt P03372+Q92731); test: OT_ER_ERaERb_0480: Odyssey Thera (OT) 8-hour HEK293T Protein-Complementation Assay for Estrogen Receptor-alpha/-beta Heterodimer (AID 2283352)
# Summary of the method: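 Fluorescence increase from reconstituted reporter fragments, quantified by laser scanning cytometer, reflects ER-alpha/ER-beta heterodimer formation in human HEK293T cells. Exposure 8 h; positive-direction fitting against DMSO vehicle.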
# [6] = target: T1, Estrogen receptor (Homo sapiens) + Estrogen receptor beta (Homo sapiens); test: OT_ER_ERaERb_1440: Odyssey Thera (OT) 24-hour HEK293T Protein-Complementation Assay for Estrogen Receptor-alpha/-beta Homodimer (AID 2283356);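 also: heteromer of ER alpha and ER beta binding domains; hits raise reporter fluorescence and both agonists and antagonists give an increase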
# Summary of the method: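 Fragment complementation between ER alpha (310-547) and ER beta (263-489) ligand-binding domains in HEK293T cells; signal read 24 h post-dosing by laser scanning cytometer. Gain of fluorescence relative to DMSO fitted.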
# [7] = target: Estrogen receptor beta (Homo sapiens) (UniProt Q92731); test: OT_ER_ERbERb_0480: Odyssey Thera (OT) 8-hour HEK293T Protein-Complementation Assay for Estrogen Receptor-beta/-beta Homodimer (AID 2283357);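 also: active means signal gain over DMSO baseline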
# Summary of the method: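 Fluorescence gain from complemented reporter fragments on ER-beta LBD homodimer in HEK293T was quantified against DMSO controls after 8 h treatment, fixation in 4% formaldehyde and Draq5 staining.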
# [8] = target: human Thyroid Receptor Alpha (TRa), THRA (gene 7067) (UniProt P10827); test: NVS_NR_hTRa_Antagonist: NovaScreen (NVS) Nuclear Receptor Binding Assay for human Thyroid Receptor Alpha Antagonism (TRa) (AID 2283362);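 also: activity is loss of signal relative to DMSO baseline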
# Summary of the method: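 Actives from a duplicate 25 uM single-point screen were retested in concentration series. The cell-free antagonist-format binding assay was read by AlphaLISA chemiluminescence at 1 h, scored as signal loss relative to DMSO.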
# NCBI gene 100848466 = test: NVS_NR_bPR: NovaScreen (NVS) Nuclear Receptor Binding Assay for bovine Progextron Receptor (PR) (AID 2283343);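 as to AC50: actives lower bound radioligand signal below DMSO meaning displacement of the label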
# Summary of the method: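 Steps: bovine uterine membranes were dosed with chemical alongside radioligand, incubated 18 hours, then radiodetected by scintillation counting. Initial testing used 25 uM in duplicate; confirmed actives were rerun as concentration series.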
# PGR (gene 5241) = PGR (gene 5241) (UniProt P06401); test: NVS_NR_hPR: NovaScreen (NVS) Nuclear Receptor Binding Assay for human Progestron Receptor (PR) (AID 2283360)
# Summary of the method: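 Cell-free radioligand binding using receptor protein extracted from T47D cells, read by scintillation counting 18 hours after dosing. Loss of signal relative to DMSO baseline indicates displacement; primary screen single concentration 25 uM in duplicate, actives followed in concentration series.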
# [9] = target: Estrogen receptor (Homo sapiens) (UniProt P03372); test: OT_ER_ERaERa_1440: Odyssey Thera (OT) 24-hour HEK293T Protein-Complementation Assay for Estrogen Receptor-alpha/-alpha Homodimer (AID 2283349);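 also: hits raise fluorescence above DMSO for agonists and antagonists alike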
# Summary of the method: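 Stably transfected HEK293T; ERα LBD homodimer PCA. 24 h dosing, fluorescence intensity read, gain-of-signal vs DMSO.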
# [10] = target: Androgen Receptor/SRC-1 Co-activator, AR (gene 367) (UniProt P10275); test: OT_AR_ARSRC1_0960: Odyssey Thera (OT) 16-hour HEK293T Protein-Complementation Assay for Androgen Receptor/SRC-1 Co-activator (AID 2283353);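 also: actives raise the signal above DMSO so potency reflects increased AR and SRC-1 complex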
# Summary of the method: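 Readout: 488 nm nuclear-to-cytoplasmic fluorescence ratio from imaging of at least 400 cells per image, 16 h post-dose. Reporter is Venus YFP complementation between AR and SRC-1 fusions, stably expressed in HEK293T; activity scored upward relative to DMSO.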
# [11] = target: Androgen Receptor/SRC-1 Co-activator, AR (gene 367) (UniProt P10275); test: OT_AR_ARSRC1_0480: Odyssey Thera (OT) 8-hour HEK293T Protein-Complementation Assay for Androgen Receptor/SRC-1 Co-activator (AID 2283354);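 also: hits raise the complementation signal above DMSO so AC50 marks enhancers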
# Summary of the method: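 After 8 h dosing, stably expressing HEK293T cells with split-Venus AR/SRC-1 fusions were imaged (488, 635nm). The 488nm N/C ratio per image gave the endpoint, analysed in the positive direction against DMSO.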
# [12] = target: Bile acid receptor (Homo sapiens) (UniProt Q96RI1); test: NVS_NR_hFXR_Agonist: NovaScreen (NVS) Nuclear Receptor Binding Assay for human Farnesoid X Receptor Agonism (FXR) (AID 2283347)
# Summary of the method: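 Agonist-mode FXR assay read by time-resolved FRET 1 h after compound addition, using isolated human receptor protein without cells. Duplicate 25 uM single-point primary screen, concentration series for confirmed actives; DMSO as baseline.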
# [13] = target: human Peroxisome Proliferator-activated Receptor alpha (PPARa), PPARA (gene 5465) (UniProt Q07869); test: NVS_NR_hPPARa: NovaScreen (NVS) Nuclear Receptor Binding Assay for human Peroxisome Proliferator-activated Receptor alpha (PPARa) (AID 2283359);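 also: activity means loss of TR-FRET signal versus DMSO baseline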
# Summary of the method: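 One-hour incubation, cell-free extracted protein, TR-FRET binding readout; signal loss vs DMSO scored. Screen: 25 uM duplicates, confirmatory dose series for actives.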
# Chain of human Peroxisome Proliferator-activated Receptor alpha (PPARa), PPARA (gene 5465) (Q07869 whole entry, looked up): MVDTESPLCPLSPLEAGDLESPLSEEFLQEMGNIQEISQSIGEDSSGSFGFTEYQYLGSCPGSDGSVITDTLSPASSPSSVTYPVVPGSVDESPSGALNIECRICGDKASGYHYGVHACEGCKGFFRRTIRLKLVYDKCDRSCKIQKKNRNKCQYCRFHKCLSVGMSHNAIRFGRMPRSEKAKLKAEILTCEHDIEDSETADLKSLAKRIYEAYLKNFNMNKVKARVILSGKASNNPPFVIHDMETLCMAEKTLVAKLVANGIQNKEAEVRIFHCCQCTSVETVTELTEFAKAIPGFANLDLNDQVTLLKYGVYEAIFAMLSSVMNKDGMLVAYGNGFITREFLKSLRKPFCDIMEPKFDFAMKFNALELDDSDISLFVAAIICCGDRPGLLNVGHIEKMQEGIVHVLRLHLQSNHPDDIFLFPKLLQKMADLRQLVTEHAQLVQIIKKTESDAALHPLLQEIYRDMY
# T1 sequence (P03372 whole entry, looked up, the tested form may be a part): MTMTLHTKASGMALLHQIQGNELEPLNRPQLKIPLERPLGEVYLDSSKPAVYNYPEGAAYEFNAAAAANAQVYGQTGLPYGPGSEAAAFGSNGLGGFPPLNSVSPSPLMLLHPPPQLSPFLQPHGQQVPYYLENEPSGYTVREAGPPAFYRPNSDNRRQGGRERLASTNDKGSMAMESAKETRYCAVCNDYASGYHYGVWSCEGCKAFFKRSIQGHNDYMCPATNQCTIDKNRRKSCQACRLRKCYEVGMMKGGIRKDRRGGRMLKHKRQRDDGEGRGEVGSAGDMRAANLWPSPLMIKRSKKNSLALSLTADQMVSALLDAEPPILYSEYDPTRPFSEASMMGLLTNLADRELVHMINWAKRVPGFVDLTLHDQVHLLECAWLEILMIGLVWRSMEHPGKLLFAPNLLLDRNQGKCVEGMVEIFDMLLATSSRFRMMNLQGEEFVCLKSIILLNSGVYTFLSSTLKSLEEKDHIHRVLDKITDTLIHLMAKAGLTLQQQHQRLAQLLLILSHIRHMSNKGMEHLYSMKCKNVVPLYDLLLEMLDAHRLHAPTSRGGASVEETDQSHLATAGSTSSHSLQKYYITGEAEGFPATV
# T1 sequence (Q92731 whole entry, looked up, the tested form may be a part): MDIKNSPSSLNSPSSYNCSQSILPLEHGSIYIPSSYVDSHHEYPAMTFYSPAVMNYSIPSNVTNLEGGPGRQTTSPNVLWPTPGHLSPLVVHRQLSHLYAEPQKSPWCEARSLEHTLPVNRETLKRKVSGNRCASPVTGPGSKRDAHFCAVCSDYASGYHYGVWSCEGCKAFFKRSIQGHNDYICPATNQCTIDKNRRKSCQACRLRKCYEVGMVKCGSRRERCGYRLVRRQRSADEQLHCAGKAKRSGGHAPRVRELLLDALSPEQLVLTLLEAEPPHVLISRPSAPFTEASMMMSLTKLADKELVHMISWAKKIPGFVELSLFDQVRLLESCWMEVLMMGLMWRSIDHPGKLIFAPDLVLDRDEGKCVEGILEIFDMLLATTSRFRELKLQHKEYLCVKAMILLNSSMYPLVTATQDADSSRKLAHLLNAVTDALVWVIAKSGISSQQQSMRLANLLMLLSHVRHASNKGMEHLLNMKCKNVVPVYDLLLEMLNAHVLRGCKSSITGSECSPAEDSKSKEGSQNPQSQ
# Chain of Estrogen receptor (Homo sapiens) (P03372 whole entry, looked up, the tested form may be a part): as the sequence (P03372 whole entry, looked up, the tested form may be a part) above
# Chain of Androgen Receptor/SRC-1 Co-activator, AR (gene 367) (P10275 whole entry, looked up, the tested form may be a part): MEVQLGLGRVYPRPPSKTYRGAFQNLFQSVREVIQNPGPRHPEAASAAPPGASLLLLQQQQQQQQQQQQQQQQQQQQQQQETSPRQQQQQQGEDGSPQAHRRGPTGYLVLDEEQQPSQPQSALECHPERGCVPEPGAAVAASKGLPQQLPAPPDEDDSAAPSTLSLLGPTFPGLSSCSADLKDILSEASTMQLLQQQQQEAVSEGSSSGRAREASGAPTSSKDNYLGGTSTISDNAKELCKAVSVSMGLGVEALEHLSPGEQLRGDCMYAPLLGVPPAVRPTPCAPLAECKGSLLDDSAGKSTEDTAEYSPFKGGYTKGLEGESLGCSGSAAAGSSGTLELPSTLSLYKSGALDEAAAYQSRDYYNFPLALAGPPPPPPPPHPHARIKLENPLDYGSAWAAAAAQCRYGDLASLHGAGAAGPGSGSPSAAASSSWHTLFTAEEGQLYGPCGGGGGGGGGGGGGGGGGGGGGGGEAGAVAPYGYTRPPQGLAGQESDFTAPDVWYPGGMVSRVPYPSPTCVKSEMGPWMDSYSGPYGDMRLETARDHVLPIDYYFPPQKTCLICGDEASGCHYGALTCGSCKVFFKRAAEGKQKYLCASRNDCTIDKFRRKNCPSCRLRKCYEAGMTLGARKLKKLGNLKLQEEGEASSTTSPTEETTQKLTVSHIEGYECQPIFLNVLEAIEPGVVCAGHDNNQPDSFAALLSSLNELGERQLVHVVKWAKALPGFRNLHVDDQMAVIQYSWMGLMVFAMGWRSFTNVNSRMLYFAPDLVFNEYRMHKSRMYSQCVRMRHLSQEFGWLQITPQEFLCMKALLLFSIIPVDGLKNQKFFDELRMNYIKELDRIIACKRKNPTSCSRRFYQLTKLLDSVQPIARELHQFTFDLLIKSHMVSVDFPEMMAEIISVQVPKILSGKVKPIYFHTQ
# Chain of Estrogen receptor beta (Homo sapiens) (Q92731 whole entry, looked up, the tested form may be a part): as the sequence (Q92731 whole entry, looked up, the tested form may be a part) above
# Chain of chimpanzee Androgen Receptor (AR), AR (gene 747460) (O97775 whole entry, looked up): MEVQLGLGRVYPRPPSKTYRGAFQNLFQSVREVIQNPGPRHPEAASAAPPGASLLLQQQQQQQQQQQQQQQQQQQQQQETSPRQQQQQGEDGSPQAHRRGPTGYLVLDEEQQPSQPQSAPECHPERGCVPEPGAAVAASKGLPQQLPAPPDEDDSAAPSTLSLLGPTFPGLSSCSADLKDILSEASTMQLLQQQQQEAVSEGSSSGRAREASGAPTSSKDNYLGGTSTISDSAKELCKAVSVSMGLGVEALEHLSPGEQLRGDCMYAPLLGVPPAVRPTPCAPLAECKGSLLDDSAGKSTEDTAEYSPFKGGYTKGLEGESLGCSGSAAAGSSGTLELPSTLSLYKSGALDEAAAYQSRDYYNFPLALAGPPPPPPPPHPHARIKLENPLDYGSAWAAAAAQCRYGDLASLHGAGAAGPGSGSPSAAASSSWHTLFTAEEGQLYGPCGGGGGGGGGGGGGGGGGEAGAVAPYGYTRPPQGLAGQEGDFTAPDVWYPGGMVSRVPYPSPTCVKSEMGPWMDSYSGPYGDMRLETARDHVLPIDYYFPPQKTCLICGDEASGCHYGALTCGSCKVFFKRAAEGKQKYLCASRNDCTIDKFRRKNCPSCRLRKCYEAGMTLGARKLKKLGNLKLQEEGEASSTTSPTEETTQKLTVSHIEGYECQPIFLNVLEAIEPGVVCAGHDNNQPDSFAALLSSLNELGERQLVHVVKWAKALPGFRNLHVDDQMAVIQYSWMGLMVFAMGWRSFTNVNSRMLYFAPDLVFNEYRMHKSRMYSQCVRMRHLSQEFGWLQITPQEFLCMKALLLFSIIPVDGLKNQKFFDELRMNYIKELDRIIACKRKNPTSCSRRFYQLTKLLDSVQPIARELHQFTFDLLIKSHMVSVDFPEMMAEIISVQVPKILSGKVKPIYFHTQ
# Chain of Bile acid receptor (Homo sapiens) (Q96RI1 whole entry, looked up): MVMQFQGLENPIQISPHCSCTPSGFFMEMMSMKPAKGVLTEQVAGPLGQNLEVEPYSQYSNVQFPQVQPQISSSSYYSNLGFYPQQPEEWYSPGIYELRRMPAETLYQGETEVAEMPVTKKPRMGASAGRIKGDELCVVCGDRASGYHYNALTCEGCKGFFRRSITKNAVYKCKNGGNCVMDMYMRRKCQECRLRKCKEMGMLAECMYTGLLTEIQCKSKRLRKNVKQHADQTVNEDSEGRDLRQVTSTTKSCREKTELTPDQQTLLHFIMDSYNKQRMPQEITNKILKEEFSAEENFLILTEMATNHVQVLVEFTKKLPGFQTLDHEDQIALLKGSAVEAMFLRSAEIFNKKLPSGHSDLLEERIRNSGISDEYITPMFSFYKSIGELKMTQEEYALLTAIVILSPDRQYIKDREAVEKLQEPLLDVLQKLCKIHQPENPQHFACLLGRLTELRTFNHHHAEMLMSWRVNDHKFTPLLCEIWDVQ
smiles,measurement,setting,value
Clc1ccc(C2(Cn3cncn3)CC(Br)CO2)c(Cl)c1 (configuration not stated),outcome,[1],inactive
same,AC50,[2],7.36 µM (active)
same,outcome,[3],inactive
same,outcome,[4],inactive
same,outcome,[5],inactive
same,AC50,[6],56.4 µM (active)
same,outcome,[7],inactive
same,outcome,[8],inactive
ClC1=C(Cl)[C@]2(Cl)[C@H]3[C@H]([C@H]4C=C[C@H]3C4)[C@@]1(Cl)C2(Cl)Cl,outcome,[1],inactive
same,outcome,[3],inactive
O=C(O)C(F)(F)C(F)(F)C(F)(F)C(F)(F)C(F)(F)C(F)(F)C(F)(F)C(F)(F)C(F)(F)C(F)(F)F,AC50,NCBI gene 100848466,23.1 µM (active)
same,outcome,[7],inactive
C[C@]12CCC(=O)C[C@@H]1CC[C@@H]1[C@@H]2CC[C@]2(C)[C@@H](O)CC[C@@H]12,outcome,NCBI gene 100848466,inactive
same,AC50,[7],6.23 µM (active) and 10.7 µM (active) and 5.44 µM (active)
same,outcome,[7],inactive
same,AC50,PGR (gene 5241),0.366 µM (active)
CCC[CH2][Sn]([CH2]CCC)([CH2]CCC)[O]C(=O)c1ccccc1,outcome,[1],inactive
same,AC50,[2],9.94 µM (active)
same,AC50,[3],2.94 µM (active)
same,outcome,[9],inactive
same,outcome,[4],inactive
BrCCBr,outcome,[3],inactive
same,outcome,[4],inactive
same,outcome,[6],inactive
same,outcome,[7],inactive
CCOC(=O)Nc1cccc(OC(=O)Nc2ccccc2)c1,outcome,[2],inactive
same,outcome,[4],inactive
same,outcome,[6],inactive
same,outcome,[7],inactive
N#CCCO,outcome,[2],inactive
O=C1CCCN1,outcome,[3],inactive
same,outcome,[4],inactive
Cc1ccc(N)cc1Cl,outcome,[2],inactive
same,outcome,[4],inactive
same,outcome,[5],inactive
same,AC50,[6],15.3 µM (active)
same,outcome,[7],inactive
CNC(=O)O/N=C/C(C)(C)S(C)=O (configuration not stated),outcome,[2],inactive
same,outcome,[4],inactive
same,outcome,[5],inactive
same,outcome,[6],inactive
same,outcome,[7],inactive
CNC,outcome,[9],inactive
same,outcome,[4],inactive
CC(C)(C)c1cc(O)ccc1O,outcome,[3],inactive
same,outcome,[4],inactive
CCC1(c2ccc(N)cc2)CCC(=O)NC1=O (configuration not stated),outcome,[3],inactive
same,outcome,[4],inactive
same,outcome,[10],inactive
same,outcome,[11],inactive
Clc1nc(Cl)nc(Cl)n1,outcome,[9],inactive
same,outcome,[4],inactive
CCC(C)(C)c1ccc(O)c(C(C)(C)CC)c1,outcome,[12],inactive
same,outcome,[3],inactive
same,outcome,[9],inactive
same,outcome,[4],inactive
same,outcome,[6],inactive
same,outcome,[7],inactive
CC12CC1(C)C(=O)N(c1cc(Cl)cc(Cl)c1)C2=O (configuration not stated),outcome,[2],inactive
same,outcome,[10],inactive
same,outcome,[11],inactive
same,outcome,[7],inactive
O=C(Nc1ccc2[nH]ccc2c1)c1cc2cc(F)ccc2n1Cc1cccc(F)c1,outcome,[3],inactive
same,outcome,[4],inactive
O=C/C=C/c1ccccc1,outcome,[9],inactive
same,outcome,[4],inactive
OCC(O)CCl (configuration not stated),outcome,[9],inactive
same,outcome,[4],inactive
CC(C)(OO)c1ccccc1,outcome,[3],inactive
same,outcome,[4],inactive
Fc1ccc(C2(Cn3cncn3)OC2c2ccccc2Cl)cc1 (configuration not stated),outcome,[2],inactive
same,outcome,[3],inactive
same,AC50,[4],23.7 µM (active)
same,AC50,[5],12.7 µM (active)
same,AC50,[6],27.3 µM (active)
same,AC50,[7],14.9 µM (active)
O=C1C2(Cl)C3(Cl)C4(Cl)C(Cl)(Cl)C5(Cl)C3(Cl)C1(Cl)C5(Cl)C24Cl (configuration not stated),outcome,[2],inactive
same,outcome,[12],inactive
same,AC50,[10],19.2 µM (active) and 46.6 µM (active) and 26 µM (active)
same,AC50,[11],28.5 µM (active) and 76.6 µM (active) and 31.5 µM (active)
same,outcome,[13],inactive
same,outcome,[8],inactive
CCNc1nc(NC(C)(C)C)nc(SC)n1,outcome,[2],inactive
CCN(CC)C(=O)Cl,AC50,[2],2.82 µM (active)
COc1ccc(C=O)cc1,outcome,[9],inactive
same,outcome,[4],inactive
C[C@@H]1C[C@@H]([C@H](O)CC2CC(=O)NC(=O)C2)C(=O)[C@@H](C)C1,outcome,[2],inactive
same,outcome,[7],inactive
CC(C)c1ccc(CO)cc1,outcome,[3],inactive
CC1(C)CCC(Cc2ccc(Cl)cc2)C1(O)Cn1cncn1 (configuration not stated),AC50,[2],6.82 µM (active)
same,outcome,[3],inactive
same,outcome,[4],inactive
CCC[CH2][Sn]([Cl])([Cl])[Cl],AC50,[2],25 µM (active)
same,outcome,[4],inactive
Cc1ccccc1C(=O)Nc1cccc(OC(C)C)c1,outcome,[2],inactive
same,outcome,[4],inactive
same,outcome,[5],inactive
same,outcome,[10],inactive
same,outcome,[11],inactive
same,outcome,[6],inactive
Oc1ccc(-c2ccccc2)cc1,AC50,[2],4.83 µM (active)
same,outcome,[2],inactive
same,AC50,[7],12.7 µM (active)
same,outcome,[13],inactive
same,AC50,PGR (gene 5241),43.2 µM (active)
CC(C)C1CCC(Cc2ccc(Cl)cc2)C1(O)Cn1cncn1 (configuration not stated),AC50,[2],10.3 µM (active)
same,outcome,[3],inactive
same,outcome,[9],inactive
same,outcome,[4],inactive
same,AC50,[6],11.7 µM (active)
same,outcome,[7],inactive
COc1cc(OC)nc(NC(=O)NS(=O)(=O)c2ncccc2C(=O)N(C)C)n1,outcome,[2],inactive
same,outcome,[9],inactive
same,outcome,[4],inactive
same,outcome,[5],inactive
same,outcome,[6],inactive
same,outcome,[7],inactive
